Reference: PubChem BioAssay (NCI)
The panel holds about 79,000 compounds, 15% with a hit somewhere; the sample as a whole holds those more often. Rule as the data show it: active = growth inhibition above about 70%; inactive = the rest.

What was measured:
[1] = NCI Yeast Anticancer Drug Screen. Data for the rad50 strain (AID 155);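 also: 0% = growth of vehicle-only cultures of the same strain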; details: S. cerevisiae rad50 strain growth inhibition; at 50.0 µM; stronger effect = higher value
How it was run: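 Yeast carrying a defined DNA repair defect were exposed to test compounds, and growth was compared with vehicle-treated controls to give percent inhibition.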

[2] = NCI Yeast Anticancer Drug Screen. Data for the mec2-1 strain (AID 157); details: S. cerevisiae mec2-1 strain, at 50.0 µM, stronger effect = higher value
How it was run: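 Compounds were applied to mec2-1 yeast cells. Their growth was then compared with that of vehicle-treated cultures to give growth inhibition.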

[3] = NCI Yeast Anticancer Drug Screen. Data for the sgs1 mgt1 strain (AID 161);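 also: 0% = growth of cultures given vehicle only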; details: S. cerevisiae sgs1 mgt1 strain, at 50.0 µM, stronger effect = higher value
How it was run: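 This yeast growth screen uses a strain with defined DNA-repair lesions; compound-treated growth is compared with vehicle-treated growth.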

[4] = NCI Yeast Anticancer Drug Screen. Data for the cln2 rad14 strain (AID 165);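 also: 0% = growth equal to vehicle treated cultures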; details: S. cerevisiae cln2 rad14 strain, at 50.0 µM, stronger effect = higher value
How it was run: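 Strain: cln2 rad14 yeast, altered in cell cycle control and DNA damage repair. Read-out: growth inhibition vs vehicle.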

[5] = NCI Yeast Anticancer Drug Screen. Data for the bub3 strain (AID 167); details: S. cerevisiae bub3 mutant strain, at 50.0 µM, stronger effect = higher value
How it was run: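 Compounds were applied to a genetically altered yeast strain carrying a cell-cycle control defect. Growth inhibition was scored against vehicle-treated controls.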

[6] = NCI Yeast Anticancer Drug Screen. Data for the mlh1 rad18 strain (AID 175); details: S. cerevisiae mlh1 rad18 strain growth inhibition; at 50.0 µM; stronger effect = higher value
How it was run: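 A repair-deficient yeast strain is exposed to test compound, and growth is scored relative to vehicle-treated controls.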

Measured: growth inhibition

CCOC(=O)C(=O)C(C(=O)c1ccccn1)c1nc2n(c1O)C(=N)N=N2 (configuration not stated)
inactive: [1] -4.1% | [2] 4.4% | [3] -3.1% | [4] -0.25% | [5] -5.35% | [6] 5.3%

O=C(Nc1ccc(Cl)cc1Cl)C(=O)C(C(=O)c1ccncc1)C1OC(=O)c2ccccc21 (configuration not stated)
inactive: [1] -1% | [2] -38.3% | [3] -29.2% | [4] 23.4% | [5] 7.95% | [6] -0.4%

COC(=O)C(=O)Cc1nc2ccccc2s1
inactive: [1] 6.25% | [2] 1.35% | [3] 6.15% | [4] -29.8% | [5] -7.3% | [6] 7.3%

NNC(=O)C(=O)O
inactive: [1] 14.4% | [2] -2.95% | [3] 20.2% | [4] -15% | [5] 15.3% | [6] 14.8%

CCC(CO)(CO)CBr
inactive: [1] 3.75% | [2] -1.1% | [3] 0.6% | [4] -14.7% | [5] -4.9% | [6] 9.55%

SCCc1ccccc1
inactive: [1] -8.85% | [2] -35.1% | [3] -8.9% | [4] -14% | [5] 11.9% | [6] -3.15%

COc1cccc(-c2cc(=O)c3cc(OC)ccc3[nH]2)c1
inactive: [1] -19.8% | [2] -1.6% | [3] -14% | [4] 6.15% | [5] 13.2% | [6] -13.3%

Cc1c(Cl)cc(C(C)(C)C)c(O)c1Cc1c(C)c(Cl)cc(C(C)(C)C)c1O
inactive: [1] 19.4% | [2] -8.3% | [3] -46.6% | [4] 12.3% | [5] 0% | [6] 1.95%

O=C(NNC(=O)c1ccccc1Br)c1ccccc1
inactive: [1] -17.6% | [2] -45% | [3] -5.4% | [4] 3.45% | [5] -21.5% | [6] -23.6%

CC1CC(C)NC(C)C1 (configuration not stated)
inactive: [1] -17.1% | [2] -25.6% | [3] -50% | [4] 3.15% | [5] -10.9% | [6] -7.6%

COc1ccc2[nH]c(Br)c(CCNC(C)=O)c2c1
inactive: [1] -25.6% | [2] -7.4% | [3] -16.9% | [4] 1.9% | [5] -4.55% | [6] -31.9%

NC1=C(O)C(=O)C(c2ccc3c(c2)CCC3)O1 (configuration not stated)
inactive: [1] -24.5% | [2] -14.7% | [3] -22.4% | [4] -12.6% | [5] -14% | [6] -9.1%

Cc1cccc(C)c1NC(=O)C(Cl)Cl
inactive: [1] -2.9% | [2] -0.6% | [3] -3.9% | [4] 5.05% | [5] -12% | [6] -0.15%

CC(C)N(C(=O)C12C3C4C1C1C2C3C41C(=O)C(C)(C)C)C(C)C (configuration not stated)
inactive: [1] 43% | [2] 28.9% | [3] 52% | [4] 61% | [5] 41% | [6] 50.8%

CCCNc1ncnc2c1ncn2C
inactive: [1] 10.6% | [2] -15% | [3] -3.55% | [4] 7.65% | [5] 7.45% | [6] -4.65%

C=C(CBr)CCCCC
inactive: [1] 65.1% | [2] 23.3% | [3] 62.6% | [4] 14.1% | [5] 29.8% | [6] 0.55%

Cc1ccccc1Nc1nc2ccccc2nc1NS(=O)(=O)c1ccccc1
inactive: [1] 5.1% | [2] 0% | [3] 5.85% | [4] -0.8% | [5] 18.1% | [6] -58.4%

CC(C)CCCC(C)C1CCC2C3CC=C4CC(OP(=O)(N5CC5)N5CC5)CCC4(C)C3CCC12C (configuration not stated)
inactive: [1] 26.8% | [2] 1.4% | [3] 11.4% | [4] 19.3% | [5] -4.1% | [6] 12.2%

CCN(CC)CCOC(=O)c1ccc(NC(=O)Nc2ccc(Br)cc2)cc1
inactive: [1] 4.6% | [2] -4.95% | [3] 30.1% | [4] 0.25% | [5] 8.05% | [6] 11.2%

CCN=C(NCC)N(CC)CC
inactive: [1] -20.4% | [2] -5.75% | [3] -12.8% | [4] -11.6% | [5] 25.3% | [6] -11.8%

Cc1cc(NC(=O)N(CCCl)N=O)c(C)cc1NC(=O)c1ccccc1
inactive: [1] 24.5% | [2] -22.5% | [3] 40.5% | [4] -3.4% | [5] -0.5% | [6] 55.2%

Oc1ccc(O)c(-n2cccn2)c1-n1cccn1
inactive: [1] -0.85% | [2] -4.55% | [3] -1.6% | [4] 6.3% | [5] 0% | [6] -2.75%

CCOC(CO)OCC
inactive: [1] 28.9% | [2] -0.25% | [3] -3.4% | [4] 8.95% | [5] 13.6% | [6] -8%

O=C(/C=C\c1ccco1)NC(=O)NC(=O)N1CCCCC1
inactive: [1] -0.7% | [2] -22.3% | [3] -2.05% | [4] -16.4% | [5] -9.15% | [6] 4.7%

c1ccc2cc3c(cc2c1)Cn1c-3nc2ccccc21
inactive: [1] 19.4% | [2] -8.7% | [3] 13.2% | [4] 6.55% | [5] 11.4% | [6] 27.8%

O=C(O)c1c(O)cc(=O)oc1-c1ccccc1Cl
inactive: [1] -17.4% | [2] -23.2% | [3] -17.4% | [4] -13.6% | [5] -18.9% | [6] -16.9%

C/C(CC/C(C)=N/NC(N)=O)=N/NC(N)=O
inactive: [1] 1.7% | [2] -3.5% | [3] -9.85% | [4] 0.55% | [5] 21.9% | [6] -9.2%

S=c1ncnc2cc3[nH][nH]cc3cc12
inactive: [1] 1.95% | [2] 2.5% | [3] -5.35% | [4] -33.5% | [5] -7.95% | [6] -2.25%

CCCOc1cc(C)c(C(=O)OC(C)CN2CCCC2)c(C)c1 (configuration not stated)
inactive: [1] 3.5% | [2] -22.4% | [3] 15.8% | [4] -43.7% | [5] -2.1% | [6] -20.4%

Cc1cc(CC(=S)[S-])[n+](C)c(CC(=S)S)c1
inactive: [1] 12.2% | [2] 8.05% | [3] -14.1% | [4] 3.75% | [5] -1.55% | [6] 19.8%

COC(=O)/C(C#N)=C(\C)CC(C)C
inactive: [1] 13.2% | [2] -17.4% | [3] -20.1% | [4] -3.65% | [5] -24.4% | [6] -9%

COc1ccc(S(=O)(=O)N/N=C/c2cc(I)cc([N+](=O)[O-])c2O)cc1
inactive: [1] 15.1% | [2] 0.6% | [3] 9.85% | [4] 8% | [5] -3.85% | [6] 2.5%

CCCCCNN
inactive: [1] 0.95% | [2] -4.6% | [3] -8.5% | [4] 9.55% | [5] -6.75% | [6] 26.6%

C(=C/c1ccc(-c2ccccc2)cc1)/C=C/c1ccc(-c2ccccc2)cc1
inactive: [1] 3.3% | [2] 4% | [3] -0.2% | [4] -29.2% | [5] 6.95% | [6] 17.9%

Cc1cc(=O)oc2c(CNC(C(=O)O)C(C)C)c(O)ccc12 (configuration not stated)
inactive: [1] 5.05% | [2] -15.9% | [3] -19.7% | [4] 7.5% | [5] -16.8% | [6] -6.4%

CCC(=O)OC1CCC(OC(=O)CC)CC1 (configuration not stated)
inactive: [1] 7.3% | [2] 9.8% | [3] 2.45% | [4] -1.9% | [5] -6.05% | [6] -6.2%

FC(F)C(F)(F)N1c2ccccc2Sc2ccccc21
inactive: [1] 27.6% | [2] -6.2% | [3] 19.9% | [4] 6.9% | [5] 27.1% | [6] 60.1%

Cc1nn2c(c1C#N)NNc1c-2sc(=N)nnc1=O
inactive: [1] -1.6% | [2] 0.5% | [3] 13.5% | [4] -4.4% | [5] -9.4% | [6] 15.6%

CC1(C(O)(c2ccccc2)c2ccccc2)CC1(c1ccccc1)c1ccccc1 (configuration not stated)
inactive: [1] -21.4% | [2] -2.4% | [3] -10.9% | [4] -8.05% | [5] 1.3% | [6] -2.3%

CN(C)CCCN=c1c2ccccc2n(C)c2[nH]c(=O)n(C)c(=O)c12
inactive: [1] -32.1% | [2] -0.75% | [3] -16.2% | [4] -9.2% | [5] 0.05% | [6] -6.85%

COc1ccc(-c2c3nc(c(-c4ccc(OC)cc4)c4[n-]c(c(-c5ccc(OC)cc5)c5nc(c(-c6ccc(OC)cc6)c6[n-]c2c2ccccc62)-c2ccccc2-5)c2ccccc42)-c2ccccc2-3)cc1.[Zn+2]
inactive: [1] -21.1% | [2] -18.7% | [3] -29.9% | [4] 6.75% | [5] 16.6% | [6] -22.1%

COC1OCC(NC(C)=O)C(OC(C)=O)C1OC(C)=O (configuration not stated)
inactive: [1] 12.4% | [2] -13.1% | [3] -4.1% | [4] 2.35% | [5] -1.3% | [6] -8%
